In PubChem BioAssay AID602449 (Sanford-Burnham Center for Chemical Genomics, 2012) one finds inhibition data, which are given here for 27 compounds.

Each structure is given as a SMILES string. The whole screen tested about 360,000 compounds, of which about 5,000 (1.4%) were called active. The list comes from a sample in which actives are over-represented; it also holds similar structures and randomly drawn compounds. Values without a mark were called inactive.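 How the source made its calls: active means inhibition of 50% or more, scaled per plate between neutral and stimulator controls; inactive means the rest.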

The assay in a line: blockers of Ca2+-induced mitochondrial swelling – biochemical, isolated mouse mitochondria, absorbance, primary screen (AID 602449).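 Further: 0% = DMSO wells given calcium and 100% = 1 mM EGTA wells.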 The conditions noted are these: 30 min, at 10 µM, hits give high values.
On to `Cc1cc(Cl)c(S(=O)(=O)NCCC(=O)O)cc1OCC(N)=O`, for which the inhibition is -1.7%.
With `CCOc1ccc(OCC)c(NC(=O)CN(C)S(=O)(=O)c2cccc3nsnc23)c1`, the inhibition is -0.3%.
For the compound `Cn1c(Cc2cccc3ccccc23)nnc1SCC(=O)N1CCN(c2cccc(Cl)c2)CC1`, the inhibition was -0.5%.
`COc1cccc(C(O)c2nc3ccccc3n2C)c1` (configuration not stated): the inhibition is -0.2%.
To `COc1cc(C(=O)NCC(=O)N2CC=C(c3ccccc3)CC2)cc(OC)c1OC` belongs 0%; to `CCOc1cc(-c2nc3cc(C)ccn3c2NCC2CCCO2)ccc1O` (configuration not stated), -0.2%.
To `COCCN1C(=O)C(=O)/C(=C(/O)c2ccc(S(=O)(=O)N3CCCCC3)cc2)C1c1ccc(OC)c(OC)c1` (configuration not stated) belongs -0.3%.
On to `O=C(NNC(=O)c1ccc(-n2cncn2)c([N+](=O)[O-])c1)c1ccccc1`, for which the inhibition is -2.8%.
As for `COc1ccc(Cl)cc1NC(=O)COC(=O)C(CC(C)C)N1C(=O)C2CC=CCC2C1=O` (configuration not stated), the inhibition was 1.6%.
To `CCOC(=O)N1CCC(NC(=O)CN2C(=O)COc3ccc(C(C)(C)C)cc32)CC1` belongs -0.9%; to `N#C/C(=C(/O)Cc1cccc2ccccc12)c1nc2ccccc2s1`, 95.9% (active); to `CCCc1cc(=O)n2[nH]c(C)c(-c3ccc(Cl)cc3)c2n1`, 1.2%.
To `CC(Nc1ccc([N+](=O)[O-])cc1[N+](=O)[O-])c1ccccc1` (configuration not stated) belongs 1%.
For the compound `Cc1ccn(CC(=O)NC2CCCN(Cc3ccccc3F)C2)n1` (configuration not stated), the inhibition was 0.4%.
With `CCOC(=O)c1c(NC(=O)CSc2cn(CC)c3ccccc23)sc2c1CCC2`, the inhibition is 59.8% (active).
For the compound `COc1ccc(C(=O)NC2CC(C)(C)Cc3c2cnn3-c2ccccc2C)o1` (configuration not stated), the inhibition is -1.2%.
To `Nc1nnc(SCC(=O)Nc2ccc3nc(SCC(=O)Nc4ccccc4)sc3c2)s1` belongs 95.5% (active); to `O=C(c1ccncc1)N1CCN(S(=O)(=O)c2cc(C(F)(F)F)cc(C(F)(F)F)c2)CC1`, 106% (active); to `CC1CCC(NC(=O)CN(C)S(=O)(=O)c2ccc3c(c2)c(=O)n(C)c(=O)n3C)CC1` (configuration not stated), -2.1%.
To `CC1=NN(/C(=N\c2nnc(C)s2)Nc2ccccc2)[C@H](c2ccc(C)cc2)S1` belongs 0.1%.
To `CCc1nc2c(OCc3ccc(Cl)cc3Cl)cccn2c1N(C)C(=O)C(C)C` belongs -3.5%; to `Cc1ccc(Nc2c(F)c(F)c(F)c(F)c2C(=O)O)c(C)c1`, -0.7%.
On to `O=C(Nc1nnc(SCc2c(Cl)cccc2Cl)s1)c1cccc([N+](=O)[O-])c1`, for which the inhibition was 91.5% (active).
To `COc1ccc(C2(C)ON(c3ccccc3C(F)(F)F)C2=O)cc1` (configuration not stated) belongs -1.7%; to `CC(C)(C)c1nnc(NC(=O)C2c3ccccc3Oc3ccccc32)s1`, 6.5%.
`CCN(C(=O)CSc1nnc(-c2ccc(OC(F)F)cc2)n1N)C1CCS(=O)(=O)C1` (configuration not stated): the inhibition was -1.1%.
Regarding `Cc1c(C(=O)N2CCN(c3ccc(F)cc3)CC2)oc2c1C(=O)CCC2`, the inhibition is -1%.
